Reference: paper PMC4336329 (PLoS ONE, 2015)
The campaign covered roughly 310,000 compounds. About 14,000 (4.5%) showed an effect of 50% or more. The effect is printed as a negative number. This excerpt belongs to a sample that is enriched for strong results.

target: human ether-à-go-go-related gene (hERG) potassium channel (human, UniProt Q12809); assay: primary screen, population patch clamp on CHO cells stably expressing hERG; higher = less effect of the substance
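Further: peak tail current of the secondary pulse compared with the same well before compound.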

Sequence of human ether-à-go-go-related gene (hERG) potassium channel (Q12809 whole entry, looked up): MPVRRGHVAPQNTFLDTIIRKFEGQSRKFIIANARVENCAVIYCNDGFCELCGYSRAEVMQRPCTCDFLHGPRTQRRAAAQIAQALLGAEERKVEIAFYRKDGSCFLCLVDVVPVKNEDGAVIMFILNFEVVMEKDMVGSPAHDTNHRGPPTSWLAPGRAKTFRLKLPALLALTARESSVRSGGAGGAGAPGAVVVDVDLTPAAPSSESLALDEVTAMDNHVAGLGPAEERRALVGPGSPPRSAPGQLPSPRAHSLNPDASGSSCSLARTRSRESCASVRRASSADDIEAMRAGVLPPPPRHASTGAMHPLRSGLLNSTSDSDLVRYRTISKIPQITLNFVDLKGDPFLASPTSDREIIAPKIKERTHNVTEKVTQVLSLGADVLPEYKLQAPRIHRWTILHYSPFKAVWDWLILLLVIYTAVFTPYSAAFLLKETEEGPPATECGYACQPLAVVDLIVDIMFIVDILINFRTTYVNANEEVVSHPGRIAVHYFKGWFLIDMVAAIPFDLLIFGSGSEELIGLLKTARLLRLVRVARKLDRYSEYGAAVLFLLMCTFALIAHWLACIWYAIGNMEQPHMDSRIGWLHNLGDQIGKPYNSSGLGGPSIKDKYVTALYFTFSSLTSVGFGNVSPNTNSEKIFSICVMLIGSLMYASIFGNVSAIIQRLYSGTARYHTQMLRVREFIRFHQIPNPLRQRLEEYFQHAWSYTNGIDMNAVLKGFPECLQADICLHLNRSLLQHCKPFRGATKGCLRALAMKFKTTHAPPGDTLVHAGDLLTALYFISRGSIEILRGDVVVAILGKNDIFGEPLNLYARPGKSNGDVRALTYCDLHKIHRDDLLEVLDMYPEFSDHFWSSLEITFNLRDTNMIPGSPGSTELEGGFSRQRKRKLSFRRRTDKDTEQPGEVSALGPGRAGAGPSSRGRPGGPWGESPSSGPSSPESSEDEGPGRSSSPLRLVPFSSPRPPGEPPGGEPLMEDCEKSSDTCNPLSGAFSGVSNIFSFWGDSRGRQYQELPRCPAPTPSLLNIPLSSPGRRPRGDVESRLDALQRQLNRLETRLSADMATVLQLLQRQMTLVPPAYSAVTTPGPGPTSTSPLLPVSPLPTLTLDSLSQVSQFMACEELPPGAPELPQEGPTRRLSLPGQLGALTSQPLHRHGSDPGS

| Compound | hERG current change (%, negative = inhibition) at 10uM [%] |
| --- | --- |
| C=CCOc1ccc(-c2nc3c(c(=O)[nH]c(=O)n3CCC)n2CCCC)cc1 | -5.34 |
| COc1ccc(C(=O)C2CCCN(Cc3cn[nH]c3-c3ccc(F)cc3)C2)cc1OC (stereo not drawn) | -66.5 |
| COc1ccc(CNC(=O)C(c2ccco2)N(Cc2cccs2)C(=O)Cc2cccs2)cc1 (stereo not drawn) | 10.6 |
| Cc1cccc(C)c1N(CC(=O)N(C)Cc1ccccc1)S(C)(=O)=O | 3.99 |
| CCOC(=O)C1(Cc2cccc(Cl)c2)CCCN(C(=O)c2cccc(C)n2)C1 (stereo not drawn) | -1.76 |
| O=C(N/N=C/c1ccc(Cl)cc1)c1nc2ccc([N+](=O)[O-])cc2c(=O)[nH]1 | -27.3 |
| CC(=O)N1c2ccc(S(=O)(=O)N3CCC(C(=O)Nc4cc(C)cc(C)c4)CC3)cc2CC1C (stereo not drawn) | 2 |
| COc1ccc(C)cc1NC(=O)COC(=O)C1CCN(C(=O)c2ccc(Cl)cc2)CC1 | -79.1 |
| CC(C)OC(=O)c1ccc(NC(=O)Cn2c(-c3nonc3N)nc3ccccc32)cc1 | 18.4 |
| OCC1(Cc2ccc(Cl)cc2)CCN(Cc2ccc3nsnc3c2)CC1 | -61.5 |
| CCOC(=O)c1ccc(NC(=O)CN(C)S(=O)(=O)c2ccc(OC)cc2)cc1 | 6.82 |
| CSCCCN1CCC(n2nccc2NC(=O)CCCc2ccccc2)CC1 | -62.5 |
| C=CCNC(=S)N/N=C(\C)c1ccc(-n2ccnc2)cc1 | -43 |
| COCCNC(=O)/C(C#N)=C/c1ccc(N2CCOCC2)o1 | 9.87 |
| O=C(NCc1ccc(F)cc1)N[C@@H](Cc1ccccc1)C(=O)O | 7.44 |
| O=C(CSCC(=O)N1CCCc2ccccc21)Nc1nc(-c2ccccc2)cs1 | 12.4 |
| COc1ccc(-c2nnc(CSc3nc4ccccc4c(=O)n3CC3CCCO3)o2)cc1OC (stereo not drawn) | -49 |
| N#C/C(=C\c1ccc(-c2cccc([N+](=O)[O-])c2)o1)C(=O)N1CCOCC1 | -6.75 |
| Cc1occc1-c1nnc(SCC(N)=O)n1Cc1ccccc1 | 3.5 |
| O=C(c1ccc(-n2cnnn2)cc1)N1CCOCC1 | -1.64 |
| OC(COCc1ccccc1)CN1CCN(c2ccccc2)CC1 (stereo not drawn) | -45.2 |

| Compound | hERG current change (%, negative = inhibition) at 10uM [%] |
| --- | --- |
| O=C(COC(=O)c1cnccn1)c1cccc([N+](=O)[O-])c1 | 14.4 |
| O=C(NCc1ccccn1)c1c(Cl)cccc1Cl | 2.78 |
| COc1ccc(CCNC(=O)CCC(=O)N2CCOc3ccc(Cl)cc32)cc1OC | -20.2 |
| Cc1cc(Cl)c2oc(C(=O)N3CCN(c4ccncc4)CC3)c(C)c2c1 | -75.9 |
| CCCc1ccc(OCC(=O)Nc2cc(S(=O)(=O)CC)ccc2O)cc1 | -58.1 |
| Cc1cccc(C)c1NC(=S)N1CCOCC1 | 9.99 |
| Cc1ccc(C(=O)NNC(=O)C(C)Oc2ccc3ccccc3c2)o1 (stereo not drawn) | -13.2 |
| CSc1ccccc1C(=O)N1CCOCC1 | 20 |
| COc1ccccc1OCC(=O)N1CCN(c2ccccc2OC)CC1 | 1.3 |
| CN(CCO)c1nc2c(c(=O)n(Cc3ccc(Cl)cc3)c(=O)n2C)n1C | 3.79 |
| CS(=O)(=O)Nc1ccc(C(=O)N2CCN(c3ccccc3)CC2)cc1 | -61.9 |
| CCCc1nc2c(C)cc(C)cc2c(N)c1CC | -59.2 |
| O=S(=O)(c1ccc(Cl)cc1)c1nc(-c2ccco2)oc1N1CCOCC1 | -55.4 |
| COc1cc(-c2noc(C)c2C(=O)NCCc2c[nH]c3ccccc23)cc(OC)c1OC | 0.397 |
| CC(C)(Oc1ccc(Cl)cc1)C(=O)OCC(=O)N1CCN(c2ccccc2)CC1 | -7.02 |
| O=C(C1=C[C@H](c2ccc3c(c2)OCO3)C[C@H](OCCCCO)O1)N1CCN(Cc2ccccc2)CC1 | -62.8 |
| O=C(CSC1=Nc2ccccc2C2=NC(CC(=O)NCc3ccco3)C(=O)N12)NCc1ccco1 (stereo not drawn) | 7.61 |
| Cc1ccc(NC(=O)Nc2c(Cl)cccc2Cl)cn1 | 14 |
| Cc1ccc(C(=O)c2coc3ccc(OCC(=O)O)cc23)cc1 | 2.16 |
| COc1ccccc1NC(=O)CSc1nc2sc3c(c2c(=O)n1-c1ccccc1)CCN(C)C3 | -26 |
| COc1ccc(CN(CC2CCC(C(=O)O)CC2)C(=S)Nc2cc(C)cc(C)c2)cc1 (stereo not drawn) | 19.6 |

| Compound | hERG current change (%, negative = inhibition) at 10uM [%] |
| --- | --- |
| O=C1CNC(=O)/C(=C\c2ccccc2)N1 | 11.8 |
| COc1cc(C(=O)NCCOc2cc(C)cc(C)c2)c(Br)c(OC)c1OC | -18.4 |
| CO/N=C/NC(=O)Cc1cn(-c2ncc(C(F)(F)F)cc2Cl)c2ccccc12 | 3.84 |
| Cc1cc(C(=O)N2CCN(c3ncccn3)CC2)cs1 | -15.6 |
| CCN(CC)S(=O)(=O)c1ccc(N2CCOCC2)c(NC(=O)Cc2cccc3ccccc23)c1 | -1.03 |
| CC(=O)NC(CC(=O)OCc1ccc([N+](=O)[O-])cc1)c1ccccc1 (stereo not drawn) | -63.1 |
| O=C(O)CCC(=O)Nc1sc2c(c1C(=O)NC1CCCC1)CCCC2 | 5.76 |
| O=C(CN(C(=O)c1ccc(Cl)cc1)N1C(=O)C2CCCCC2C1=O)c1ccc(Cl)cc1 (stereo not drawn) | 15.1 |
| COc1cccc(NC(=O)CSc2nc3scc(C)c3c(=O)[nH]2)c1 | 10.5 |
| COCCNC(=O)c1onc(CSc2nc3ccccc3[nH]2)c1C(=O)NCCOC | -14.3 |
| CC1(C)CC(NNCCC#N)=CC(=[N+]2CCCC2)C1.[I-] | 5.87 |
| Cc1[nH]n(-c2ccc([N+](=O)[O-])cc2)c(=O)c1/C=N/N1CCOCC1 | 0.128 |
| CCOc1ccc(NC(=O)CN(C)C(=O)CC(NC(=O)c2ccccc2)c2ccccc2)cc1OCC (stereo not drawn) | -51.9 |
| COc1ccc(CCNC(=O)c2cc(S(=O)(=O)N(C)c3ccccc3)ccc2Cl)cc1 | -16.6 |
| COc1cc(NC(=O)c2ccc3snnc3c2)cc(OC)c1 | 13.5 |
| COc1ccccc1-c1nnc2sc(COc3ccc(Cl)cc3)nn12 | -37.8 |
| Cc1cc(C)c2nc(C(F)(F)F)nc(N3CCN(C(=O)c4ccco4)CC3)c2c1 | 6.1 |
| CCOc1ccccc1NC(=O)c1ccc(OCC)c([N+](=O)[O-])c1 | -10.3 |
| Cc1ccc(S(C)(=O)=O)cc1C(=O)Nc1cccc(S(=O)(=O)N2CCCCCC2)c1 | -65.2 |
| O=C(CSc1nnc(COc2cccc3ccccc23)o1)N1CCN(C(=O)c2ccco2)CC1 | -65.1 |
| Cc1ccc(-n2ncc3c2CC(C)(C)CC3NC(=O)CCc2cnn(C)c2)cc1 (stereo not drawn) | -52.6 |

| Compound | hERG current change (%, negative = inhibition) at 10uM [%] |
| --- | --- |
| O=c1[nH]cc(S(=O)(=O)N2CCOCC2)c(=O)[nH]1 | -7.17 |
| Cc1ccc(-n2[nH]c(C)c(/C=N/Nc3ccc([N+](=O)[O-])cc3[N+](=O)[O-])c2=O)cc1 | 23.9 |
| Cc1cc(/C=C(\C#N)C(=O)O)c(C)n1CCC(C)C | 10.5 |
| Cc1ccc(S(=O)(=O)N2CCN(C(=O)c3ccco3)CC2)c(C)c1 | -7.22 |
| CCOC(=O)c1cnc(SCC(=O)OC)nc1N | 52.5 |
| O=C(Nc1nc(-c2ccc3c(c2)OCO3)cs1)C1COc2ccccc2O1 (stereo not drawn) | 13.1 |
| O=c1c(-c2ccc(O)cc2O)coc2cc(O)cc(O)c12 | -4.59 |
| COc1cccc(CN(C)C(=O)c2cccc(OCc3ccccc3)c2)c1 | 13.1 |
| CCN(CC)CCCn1c2c(c(SCC(=O)Nc3nc(C)cs3)nc1=O)CCC2 | -42.6 |
| C=CCn1c(O)c(C=NC2CCN(Cc3ccccc3)CC2)c(=O)[nH]c1=O | -33.5 |
| CCCCOc1ccc(C(O)(CC)CCN2CCOCC2)cc1 (stereo not drawn) | -13.4 |
| c1ccc2c(c1)ncn2-c1ncnc2sc3c(c12)CCCC3 | -27.2 |
| Cc1ccc(N=C2C(=O)Nc3ccccc32)cc1C | 7.9 |
| Cl.c1ccc(CNc2ncnc3ccccc23)cc1 | 4.3 |
| CC(C)c1ccc(N(C(=O)c2csnn2)C(C(=O)NC2CCCC2)c2ccncc2)cc1 (stereo not drawn) | -57.8 |
| Cc1ccc(CNC(=S)Nc2ccc(C)c([N+](=O)[O-])c2)cc1 | 17.5 |
| CCOC(=O)c1cc([N+](=O)[O-])sc1N | 2.1 |
| O=c1cc(-c2ccccc2Cl)oc2ccc([N+](=O)[O-])c(O)c12 | 9.93 |
| COc1ccc(NC(=O)CN(C)S(=O)(=O)c2cccc3nsnc23)cc1 | -21.9 |
| CC(=O)c1cn(-c2ccc(Cl)cc2)c(=O)n(Cc2ccc(F)cc2)c1=O | 1.04 |
| CCOC(=O)C1=C(C)N(C)C(=S)NC1c1ccc(Cl)cc1 (stereo not drawn) | -21.5 |
